Screening data from PubChem.
ALOX12 inh: blocks human arachidonate 12S-lipoxygenase; purified 12hLO, xylenol orange hydroperoxide absorbance; Potency, µM (top dose mostly 108 µM), without a hit: at the top dose activity change, negative = inhibition, actives largely listed as inhibitors; hit rate 1.1% among 580,000
Target sequence (P18054 whole entry, looked up): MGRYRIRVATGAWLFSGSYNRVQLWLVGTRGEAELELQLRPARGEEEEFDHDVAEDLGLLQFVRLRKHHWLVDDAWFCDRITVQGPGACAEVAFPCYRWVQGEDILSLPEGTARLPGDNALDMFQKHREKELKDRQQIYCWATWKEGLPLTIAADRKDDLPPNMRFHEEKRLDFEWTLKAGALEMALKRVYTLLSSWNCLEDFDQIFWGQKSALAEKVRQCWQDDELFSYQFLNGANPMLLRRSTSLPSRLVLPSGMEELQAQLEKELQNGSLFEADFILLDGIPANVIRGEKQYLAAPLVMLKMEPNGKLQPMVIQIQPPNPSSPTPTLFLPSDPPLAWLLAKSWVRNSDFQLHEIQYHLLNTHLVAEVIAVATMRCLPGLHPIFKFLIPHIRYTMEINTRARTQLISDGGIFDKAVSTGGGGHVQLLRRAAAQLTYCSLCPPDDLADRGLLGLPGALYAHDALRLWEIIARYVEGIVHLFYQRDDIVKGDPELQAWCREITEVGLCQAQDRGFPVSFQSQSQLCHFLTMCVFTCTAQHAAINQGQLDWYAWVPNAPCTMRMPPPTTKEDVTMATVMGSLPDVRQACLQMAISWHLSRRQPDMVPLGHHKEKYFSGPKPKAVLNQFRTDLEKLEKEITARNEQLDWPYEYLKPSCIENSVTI
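Hydroperoxide product was detected by ferrous iron/xylenol orange as the 573 to 405 nm absorbance ratio. Arachidonic acid at 40 uM (final) was turned over for 30 min at room temperature by 150 nM human 12hLO, pH 7.0 Hepes buffer, after 15 min compound preincubation.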
TDP1 cell CPT: growth inhibition of DT40 Tdp1-/-;hTDP1 cells with camptothecin (screen for TDP1 inhibitors); chicken DT40 Tdp1-/-;hTDP1 cells + 20 nM CPT, ATP luminescence, 48 h; Potency, µM (series often up to 46.2 µM), without a hit: at the highest dose activity change, negative = growth inhibition, actives largely listed as inhibitors; hit rate 12% among 420,000; AID 686979; further: nearly all actives have a fitted effect of over 55% in size
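Chicken DT40 Tdp1-/- cells complemented with human TDP1, 400 cells/well, exposed to compounds plus 20 nM camptothecin for at least 48 h at 37 C; viability read as ATP content by CellTiter-Glo luminescence.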
RORgamma inh: ROR gamma (mouse) transcription inhibition; P51450; Drosophila S2 Gal4-RORgamma UAS-luciferase reporter, 20 h; Potency, µM (series often up to 53.6 µM), inactives show at the highest dose activity change, negative = inhibition, hits mostly inhibitors; hit rate 5.4% among 310,000; further: nearly all actives have a fitted effect of over 60% in size
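Stable Schneider cell line, Gal4 DNA-binding domain fused to ROR gamma, UAS-luciferase. Cmpd 1 hr RT → CuSO4 700 uM final → 20 hr RT → luciferase reagent 10 min → luminescence.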
Gal4-VP16 FLuc: Gal4-VP16 reporter inhibition counter-screen; Drosophila S2 Gal4-VP16 UAS-luciferase, luminescence, 20 h; Potency, µM (doses to about 53.6 µM), for the others: at the top dose activity, negative = inhibition, actives largely listed as inhibitors; hit rate 3.5% among 310,000;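 further: Gal4-VP16 expression switched on by copper sulfate through the metallothionein promoter; nearly all actives have a fitted effect of over 50% in size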
TDP1 cell noCPT: qHTS for Inhibitors of human tyrosyl-DNA phosphodiesterase 1 (TDP1): qHTS in cells in absence of CPT. DT40 Tdp1-/- hTDP1 cells, no CPT, ATP luminescence, 48 h. Potency, µM (titrated, usually from 46.2 µM), without a hit: at the top dose activity change, negative = growth inhibition, usual class: inhibitors. hit rate 15% among 420,000; further: nearly all actives have a fitted effect of over 55% in size
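Camptothecin absent (DMSO only). Human TDP1-complemented DT40 knockout cells, 400 cells/well, 37 °C for minimum 48 hr; ATP measured via CellTiter-Glo, 30 min dark incubation, luminescence.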
ELG1 DNA repair: inhibitors of ELG1-dependent DNA repair in HEK293T cells; HEK293T ELG1-luciferase reporter, luminescence, 16 h; DNA damage induced by 5-fluorouridine; Potency, µM (doses to about 46.1 µM), for inactives: at the top dose activity change, negative = inhibition, hits mostly inhibitors; hit rate 2.3% among 330,000; AID 504467; further: nearly all actives have a fitted effect of over 55% in size
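5-Fluorouridine DNA damage + compound/DMSO, 2,000 cells/well, 16 h, 37 °C/5% CO2. ONE-Glo, 30 min RT, luminescence. Readout = decrease in reporter signal.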
The depositor's hits bear a star; ? = inconclusive; nt = no result shown; [ ] = remark or other dose. Sampled rows, rich in hits. Any-hit rate of the full collection: about 15%. The call rests on the fitted dose curve; in most records, active means well fitted curve in the direction sought with a large enough effect; inconclusive means small, poorly fitted or top-dose-only effect, or another doubt; inactive means no such curve, though single readings can be large; an effect the other way counts as inactive or inconclusive. On the % scale 0 is the no-effect control and ±100 the full control effect; potency means the concentration at half of the fitted maximal effect.

SMILES	ALOX12 inh	TDP1 cell CPT	RORgamma inh	Gal4-VP16 FLuc	TDP1 cell noCPT	ELG1 DNA repair
COc1ccc(C(=O)NCCc2csc(-c3ccc(Cl)cc3)n2)cc1	-25.1%	?	nt	nt	18.4µM*	nt
CCOc1ccc2nc(Cl)c(CN(C(=O)c3cnccn3)C3CCCC3)cc2c1	?	7.6%	0.3%	-10.9%	-28.6%	14.6µM*
COC(=O)CC1(C(=O)OC)Oc2ccc(Br)cc2C(=O)N1c1cccc(Cl)c1Cl (stereo not drawn)	5.9%	3.66µM*	16.0%	2.8%	6.51µM*	?
CN(C)CCCNC(=O)c1nc(CC(=O)Nc2cccc3ncccc23)no1	44.0%	nt	nt	nt	nt	nt
COc1cc2c(cc1OC)C(C)N(C(=O)/C=C/c1cc(OC)c(OC)c(OC)c1)CC2 (stereo not drawn)	-4.7%	14.6µM*	-1.3%	-8.5%	8.2µM*	18.3µM*
Cc1c(Cl)cccc1NC(=O)CCn1c(=O)c2cccn2c2ccccc21	-19.4%	?	nt	nt	16.4µM*	nt
COc1ccc2c(Oc3ccc(NC(=O)c4c(C)n(CC(C)(C)O)n(-c5ccccc5)c4=O)cc3F)ccnc2c1	-0.2%[57.4 µM]	nt	nt	nt	nt	nt
CCOC(=O)c1ccc(NC(=O)c2c(NCc3ccc(OC)c(OC)c3OC)sc3c2CCC(C)C3)cc1 (stereo not drawn)	?	?	nt	nt	25.9µM*	nt
Cc1cccc(N(C)S(=O)(=O)c2c(C(=O)N3CCCCCC3)c(C)n(C)c2C)c1	0.4%	16.4µM*	nt	nt	20.6µM*	nt
O=C(CCCN1C(=O)/C(=C\c2cccc(Br)c2)SC1=S)Nc1cccnc1	-16.0%	?	0.9%	-4.9%	14.6µM*	?
Cc1cccn2c(=O)c(C=NCCO)c(NCc3ccco3)nc12	1.7%	-17.0%	8.7%	9.3%	-14.9%	-5.6%
CNc1nccc(N2CCC(CC(=O)N3CCN(c4cccc(OC)c4)CC3)CC2)n1	55.6%	nt	nt	nt	nt	nt
COC[C@@H]1CN(Cc2cc(F)c(F)c(F)c2)C[C@H]1C(N)=O	24.7%	nt	nt	nt	nt	nt
O=C(c1ccccc1)N1CCn2ncc(C(=O)N3CCOCC3)c2C1	3.8%[6.33 µM]	nt	nt	nt	nt	nt
O=C(Cn1cc(S(=O)(=O)Cc2ccccc2)c2ccccc21)Nc1ccccc1	nt	-19.2%	28.3%	-4.9%	-29.3%	-0.2%
COc1ccc(Cl)cc1S(=O)(=O)n1cnc2ccccc21	3.7%	23.1µM*	0.0%[0.365 µM]	nt	?	-3.3%
CCc1nc2ccccc2c(C(=O)OCC(=O)NCc2ccco2)c1C	-9.5%	?	-40.1%	4.0%	?	-12.1%
C[C@H](CO)N1C[C@H](C)[C@@H](CN(C)Cc2ccncc2)Oc2c(NC(=O)Cc3ccccc3)cccc2C1=O	1.2%	?	nt	nt	?	-11.7%
COc1ccc(NC(=O)C2Cc3c(-c4ccco4)ccnc3O2)cc1OC (stereo not drawn)	-5.4%	23.1µM*	nt	nt	?	nt
Cc1ccnc(SC(C(=O)c2ccccc2)c2ccccc2)n1 (stereo not drawn)	4.0%	nt	nt	nt	nt	nt
Cc1ccc(-c2cc(C(=O)Nc3cccnc3)c3ccccc3n2)o1	10µM*	16.4µM*	-9.0%	-13.9%	?	?
O=C(NCC1(c2ccccc2)CCCC1)c1cccc(Br)c1	8.0%	14.6µM*	-9.1%	0.2%	13µM*	-13.0%
Cc1cc(C(=O)COC(=O)c2cc(O)c3ccccc3c2O)c(C)n1CC1CCCO1 (stereo not drawn)	nt	16.4µM*	15.8µM*	-3.9%	?	0.2%
CCOc1ccccc1OCCCOc1ccc([N+](=O)[O-])cc1Cl	-8.9%	-74.5%	9.5%	-4.8%	23.1µM*	?
